Among the data in PubChem BioAssay (NCI) are growth values, retold here.

About 83,000 compounds went through this panel and 20% of them were active in at least one assay; those are over-represented in the sample as a whole.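 Step 1: grow cells in 96-well plates. Step 2: add test compound at a single concentration. Step 3: incubate 48 h. Step 4: record percent growth.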 Unmarked numbers belong to inactive results. Activity calls are given as the source filed them. How the source made its calls: active means growth percent below 10; inactive means the rest.

Some test systems named below: HCT-15 colon; HT29 colon; SNB-75 CNS; SNB-19 CNS; U251 CNS; PC-3 prostate; SK-MEL-5 melanoma; UACC-62 melanoma; LOX IMVI melanoma; SK-MEL-28 melanoma.
Holding throughout (assay): NCI-60 one-dose screen, 48 h (100 = growth as untreated, 0 = no growth, -100 = all killed)
Holding throughout (details): 10 µM unless noted

With `O=C(Nc1ccc(F)c(F)c1)c1cc(-c2ccc(F)cc2F)ccc1O`, the growth was 2.24% (active) in the test on HCT-15 colon; 88.6% in the test on HT29 colon; -0.285% (active) with SNB-75 CNS; 12.5% in the test on SNB-19 CNS; 11.4% in the test on U251 CNS; 8.32% (active) in the test with PC-3 prostate. For the same compound, the growth in the test with SK-MEL-5 melanoma is -79.9% (active); in the test on UACC-62 melanoma, -18.3% (active); with LOX IMVI melanoma, 2.89% (active); in the test on SK-MEL-28 melanoma it was 20%.

On to `Nc1ccccc1NC(=O)c1ccc(NC(=O)C/C=C/c2cccnc2)cn1`, for which the growth is 21.4% with HCT-15 colon; 12.9% in the test on HT29 colon; 29.4% in the test on SNB-75 CNS; 33.1% with SNB-19 CNS; 15.6% in the test on U251 CNS; 31.6% in the test with PC-3 prostate. For the same compound, the growth in the test with SK-MEL-5 melanoma was -75.9% (active); with UACC-62 melanoma, 0.71% (active); in the test with LOX IMVI melanoma, 1.78% (active); in the test with SK-MEL-28 melanoma, -34% (active).

In the case of `O=S(=O)(NCCNc1nccc(-n2cnc3ccccc32)n1)c1ccc(C(F)(F)F)cc1`, the growth was 60.7% with HCT-15 colon; 68% with HT29 colon; 46.8% in the test on SNB-75 CNS; 69.8% in the test on SNB-19 CNS; 69.6% in the test on U251 CNS; 45.5% in the test with PC-3 prostate. Also, the growth is 8.48% (active) with SK-MEL-5 melanoma, 42.4% in the test on UACC-62 melanoma, 57.4% in the test on LOX IMVI melanoma and 77.2% in the test on SK-MEL-28 melanoma.

Consider `O=C(CSc1nc2ccccc2c(=O)n1-c1ccccc1)Nc1cccc(C(=O)/C=C/c2ccccc2)c1`, for which the growth in the test on HCT-15 colon was 76.4%; with HT29 colon it was 96.4%; in the test on SNB-75 CNS, 75.6%; in the test on SNB-19 CNS, 85.5%; with U251 CNS it was 71.2%; with PC-3 prostate it was 90.4%. For the same compound, the growth in the test on SK-MEL-5 melanoma is 99.5%; with UACC-62 melanoma, 88.7%; in the test with LOX IMVI melanoma, 86.1%; with SK-MEL-28 melanoma it was 102%.

For `CCn1c(SCC(=O)Nc2cccc(C(=O)/C=C/c3ccccc3Cl)c2)nc2ccccc2c1=O`, the growth in the test with HCT-15 colon is 55.2%; in the test with HT29 colon, 67.1%; in the test with SNB-75 CNS it was 89.5%; in the test on SNB-19 CNS, 82.3%; with U251 CNS it was 73.4%; in the test on PC-3 prostate, 75.4%. The growth is 93.5% in the test on SK-MEL-5 melanoma, 79.9% in the test with UACC-62 melanoma, 27.6% with LOX IMVI melanoma and 98.3% in the test on SK-MEL-28 melanoma.

For `c1cn2c(ccc3nc(-c4cn[nH]c4)c4c(c32)CCCC4)n1`, the growth in the test on HCT-15 colon was 35.1%; in the test with HT29 colon, 62.4%; in the test on SNB-75 CNS, 40.5%; with SNB-19 CNS, 75.5%; in the test on U251 CNS, 56.1%; in the test with PC-3 prostate, 48.3%. Further, the growth in the test on SK-MEL-5 melanoma was 87.6%; in the test with UACC-62 melanoma, 33.5%; in the test on LOX IMVI melanoma it was 79%; with SK-MEL-28 melanoma, 66%.

`CCCCCc1ccc(S(=O)(=O)Nc2cccc(-c3csc(NC(=O)CCCCCN4CCN(CCO)CC4)n3)c2)cc1`: the growth in the test on HCT-15 colon is 43.1%; in the test on HT29 colon, 11.4%; in the test with SNB-75 CNS it was 98.5%; in the test with SNB-19 CNS, 85.9%; with U251 CNS it was 65.8%; in the test on PC-3 prostate it was 68.1%. Moreover, the growth with SK-MEL-5 melanoma is 66.1%; with UACC-62 melanoma it was 87.6%; in the test on LOX IMVI melanoma it was -60.3% (active); in the test on SK-MEL-28 melanoma it was 71.1%.

In the case of `Cc1nn(-c2ccccc2)c2ncnc(N/N=C/c3ccccc3O)c12`, the growth was 21.3% with HCT-15 colon; 24.6% with HT29 colon; 5.46% (active) with SNB-75 CNS; 17.5% with SNB-19 CNS; 11.2% in the test on U251 CNS; 25.9% with PC-3 prostate. Moreover, the growth in the test with SK-MEL-5 melanoma is -70.2% (active); with UACC-62 melanoma, -11.2% (active); with LOX IMVI melanoma, 2.3% (active); in the test with SK-MEL-28 melanoma, 23.2%.

As for `O=C(O)c1ccc(-n2cc(CNc3cc(F)c(F)c(F)c3)c(-c3ccc(F)cc3)n2)cc1`, the growth in the test on HCT-15 colon was 68.1%; in the test with HT29 colon it was 108%; in the test on SNB-75 CNS, 100%; with SNB-19 CNS, 95.3%; in the test on U251 CNS, 97.8%; in the test with PC-3 prostate it was 79.2%. Also, the growth is 81.2% in the test with SK-MEL-5 melanoma, 64.9% with UACC-62 melanoma, 105% in the test with LOX IMVI melanoma and 85.9% with SK-MEL-28 melanoma.

`CCO/C=N/C1=C(C#N)C(c2ccc(Cl)cc2)c2sc3c(CC)cccc3c2O1` (stereo not given): the growth in the test on HCT-15 colon is 23.3%; in the test with HT29 colon, 10.7%; in the test with SNB-75 CNS, -5.34% (active); in the test on SNB-19 CNS, 24.1%; with U251 CNS, 20%; with PC-3 prostate, 16.5%. In addition, the growth in the test on SK-MEL-5 melanoma is 20.5%; in the test on UACC-62 melanoma, 15.8%; in the test with LOX IMVI melanoma, 29.9%; with SK-MEL-28 melanoma, 61.2%.

With `C#Cc1nc(/C=C/C(=O)c2nccn2C)cs1`, the growth in the test with HCT-15 colon is -72.9% (active); with HT29 colon, -38.2% (active); in the test with SNB-75 CNS it was -3.26% (active); in the test on SNB-19 CNS it was -79.2% (active); with U251 CNS, -74.3% (active); in the test on PC-3 prostate it was -78.9% (active). In addition, the growth with SK-MEL-5 melanoma was -84.2% (active); with UACC-62 melanoma, -84.3% (active); with LOX IMVI melanoma, -81.4% (active); with SK-MEL-28 melanoma it was -31.9% (active).

For `COc1ccccc1C(=O)Nc1cccc2c1C(=O)C(=O)C=C2`, the growth in the test with HCT-15 colon is 93.6%; in the test with HT29 colon, 62.5%; with SNB-75 CNS, 70%; in the test on SNB-19 CNS, 106%; in the test with U251 CNS it was 107%; with PC-3 prostate, 89.8%. For the same compound, the growth in the test with SK-MEL-5 melanoma was 93.2%; with UACC-62 melanoma it was 105%; in the test on LOX IMVI melanoma, 63.1%; with SK-MEL-28 melanoma, 108%.

Consider `COc1ccccc1-n1cc(C#N)c(N)c1C(=O)c1ccc(Cl)cc1`, for which the growth with HCT-15 colon is 36.2%; in the test on HT29 colon, 52.8%; with SNB-75 CNS, 62.3%; in the test with SNB-19 CNS, 69.4%; in the test with U251 CNS, 91.9%; in the test with PC-3 prostate, 58%. In addition, the growth was 60.1% in the test on SK-MEL-5 melanoma, 46.3% in the test with UACC-62 melanoma, 67.9% with LOX IMVI melanoma and 74.3% with SK-MEL-28 melanoma.

Regarding `C[C@H]1c2[nH]c3ccccc3c2C[C@H]2C(=O)N(CCCCCCC(=O)NO)CC(=O)N21`, the growth in the test with HCT-15 colon is 99.3%; in the test with HT29 colon, 86.8%; in the test on SNB-75 CNS, 82.1%; in the test on SNB-19 CNS, 84.8%; in the test with U251 CNS it was 85.2%; in the test on PC-3 prostate, 77.7%. Besides, the growth was 83% in the test with SK-MEL-5 melanoma, 69.6% with UACC-62 melanoma, -8.74% (active) with LOX IMVI melanoma and 78.9% with SK-MEL-28 melanoma.
